Source: PubChem BioAssay AID1159580 (chemical genetic matrix, 2015)
Among all 5,500 compounds or so, about 2,000 (36%) were called active. Not shown: some 18% with an inconclusive outcome. Rule as the data show it: active = normalized growth mostly below about 0.91 (no sharp cut-off); inconclusive = no clear call, values can overlap the other calls; inactive = mostly above about 0.92. The list shows a part of the results.

Assay: chemical genetic growth profiling, strain panel (AID 1159580);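 also: tested at 20 µM; growth read once vehicle control cultures reached saturation at 30 °C; 1 = growth at the plate median or of vehicle wells; lower values mean less growth of the strain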
Conditions: growth OD

Measured: normalized growth

COc1cc(CNC(=O)CCCC/C=C/C(C)C)ccc1O
inactive: S. cerevisiae deletion strains, locus YJR043C, strain POL32, active compounds read low 1 | S. cerevisiae deletion strains, locus YJR066W, strain TOR1, active compounds read low 0.95 | S. cerevisiae deletion strains, locus YKL009W, strain mrt4, active compounds read low 0.926 | S. cerevisiae deletion strains, locus YKL068W, active compounds read low 1.01 | S. cerevisiae deletion strains, locus YKL085W, strain MDH1 (second series), active compounds read low 1 | S. cerevisiae deletion strains, locus YKL085W, strain MDH1, active compounds read low 1 | S. cerevisiae deletion strains, locus YKL160W, strain elf1, active compounds read low 0.97 | S. cerevisiae deletion strains, locus YKL190W, strain CNB1, active compounds read low 0.998 | S. cerevisiae deletion strains, locus YKR001C, strain vps1, active compounds read low 0.997 | S. cerevisiae deletion strains, locus YKR026C, strain gcn3, active compounds read low 0.97 | S. cerevisiae deletion strains, locus YKR091W, strain srl3, active compounds read low 0.981 | S. cerevisiae deletion strains, locus YLL001W, strain dnm1, active compounds read low 0.955 | S. cerevisiae deletion strains, locus YLL026W, active compounds read low 0.987 | S. cerevisiae deletion strains, locus YLL041C, strain sdh2, active compounds read low 0.987 | S. cerevisiae deletion strains, locus YLR027C, strain aat2, active compounds read low 0.975 | S. cerevisiae deletion strains, locus YLR039C, strain RIC1, active compounds read low 1.07 | S. cerevisiae deletion strains, locus YLR058C, strain SHM2, active compounds read low 1.02 | S. cerevisiae deletion strains, locus YLR102C, strain apc9, active compounds read low 0.986 | S. cerevisiae deletion strains, locus YLR113W, strain HOG1, active compounds read low 1.02 | S. cerevisiae deletion strains, locus YLR221C, strain rsa3, active compounds read low 0.978 | S. cerevisiae deletion strains, locus YLR258W, strain gsy2, active compounds read low 0.986 | S. cerevisiae deletion strains, locus YLR262C, strain YPT6 (second series), active compounds read low 0.966 | S. cerevisiae deletion strains, locus YLR262C, strain YPT6, active compounds read low 1.11 | S. cerevisiae deletion strains, locus YLR268W, strain sec22, active compounds read low 0.967 | S. cerevisiae deletion strains, locus YLR320W, strain mms22, active compounds read low 0.995 | S. cerevisiae deletion strains, locus YLR330W, strain CHS5, active compounds read low 1.02 | S. cerevisiae deletion strains, locus YLR342W, strain FKS1 (second series), active compounds read low 1.02 | S. cerevisiae deletion strains, locus YLR342W, strain FKS1, active compounds read low 0.978 | S. cerevisiae deletion strains, locus YLR357W, strain rsc2, active compounds read low 1.03 | S. cerevisiae deletion strains, locus YLR370C, strain arc18, active compounds read low 0.977 | S. cerevisiae deletion strains, locus YLR371W, strain rom2, active compounds read low 1.01 | S. cerevisiae deletion strains, locus YLR384C, strain iki3, active compounds read low 0.975 | S. cerevisiae deletion strains, locus YLR418C, strain cdc73, active compounds read low 1 | S. cerevisiae deletion strains, locus YML016C, strain PPZ1, active compounds read low 0.998 | S. cerevisiae deletion strains, locus YML032C, strain rad52, active compounds read low 0.988 | S. cerevisiae deletion strains, locus YML120C, strain ndi1, active compounds read low 0.984 | S. cerevisiae deletion strains, locus YML124C, strain tub3, active compounds read low 0.986 | S. cerevisiae deletion strains, locus YMR058W, strain fet3, active compounds read low 1 | S. cerevisiae deletion strains, locus YMR078C, strain ctf18, active compounds read low 1 | S. cerevisiae deletion strains, locus YMR125W, strain sto1, active compounds read low 1 | S. cerevisiae deletion strains, locus YMR129W, active compounds read low 0.974 | S. cerevisiae deletion strains, locus YMR205C, strain PFK2, active compounds read low 0.975 | S. cerevisiae deletion strains, locus YMR223W, strain ubp8, active compounds read low 1 | S. cerevisiae deletion strains, locus YMR231W, strain pep5, active compounds read low 1 | S. cerevisiae deletion strains, locus YMR307W, strain GAS1, active compounds read low 1.04 | S. cerevisiae deletion strains, locus YNL067W, strain RPL9B, active compounds read low 1 | S. cerevisiae deletion strains, locus YNL071W, strain lat1, active compounds read low 0.979 | S. cerevisiae deletion strains, locus YNL183C, strain NPR1, active compounds read low 0.96 | S. cerevisiae deletion strains, locus YNL209W, strain ssb2, active compounds read low 1 | S. cerevisiae deletion strains, locus YNL233W, strain BNI4, active compounds read low 0.995 | S. cerevisiae deletion strains, locus YNL248C, strain rpa49, active compounds read low 0.926 | S. cerevisiae deletion strains, locus YNL250W, strain rad50, active compounds read low 1.01 | S. cerevisiae deletion strains, locus YNL271C, strain bni1, active compounds read low 0.984 | S. cerevisiae deletion strains, locus YNL298W, strain CLA4, active compounds read low 0.992 | S. cerevisiae deletion strains, locus YNL307C, strain MCK1, active compounds read low 0.988 | S. cerevisiae deletion strains, locus YNL322C, strain KRE1 (second series), active compounds read low 0.98 | S. cerevisiae deletion strains, locus YNL322C, strain KRE1, active compounds read low 1.01 | S. cerevisiae deletion strains, locus YNR049C, strain mso1, active compounds read low 0.985 | S. cerevisiae deletion strains, locus YNR052C, strain pop2, active compounds read low 0.985 | S. cerevisiae deletion strains, locus YOL012C, strain htz1 1.39 | S. cerevisiae deletion strains, locus YOL147C, strain pex11, active compounds read low 0.973 | S. cerevisiae deletion strains, locus YOR001W, strain rrp6, active compounds read low 0.956 | S. cerevisiae deletion strains, locus YOR061W, strain CKA2, active compounds read low 1.02 | S. cerevisiae deletion strains, locus YOR069W, strain VPS5, active compounds read low 1.01 | S. cerevisiae deletion strains, locus YOR070C, strain gyp1, active compounds read low 0.99 | S. cerevisiae deletion strains, locus YOR080W, strain dia2, active compounds read low 0.979 | S. cerevisiae deletion strains, locus YOR083W, strain WHI5, active compounds read low 0.962 | S. cerevisiae deletion strains, locus YOR106W, strain vam3, active compounds read low 0.967 | S. cerevisiae deletion strains, locus YOR136W, strain idh2, active compounds read low 0.988 | S. cerevisiae deletion strains, locus YOR144C, strain elg1, active compounds read low 0.996 | S. cerevisiae deletion strains, locus YOR184W, strain ser1, active compounds read low 0.995 | S. cerevisiae deletion strains, locus YOR231W, strain MKK1, active compounds read low 1.02 | S. cerevisiae deletion strains, locus YOR265W, strain rbl2, active compounds read low 0.982 | S. cerevisiae deletion strains, locus YOR270C, strain vph1, active compounds read low 1 | S. cerevisiae deletion strains, locus YOR290C, strain snf2, active compounds read low 1 | S. cerevisiae deletion strains, locus YOR316C, strain cot1, active compounds read low 0.987 | S. cerevisiae deletion strains, locus YPL051W, strain arl3, active compounds read low 0.97 | S. cerevisiae deletion strains, locus YPL078C, strain atp4, active compounds read low 0.974 | S. cerevisiae deletion strains, locus YPL106C, strain sse1, active compounds read low 0.995 | S. cerevisiae deletion strains, locus YPL240C, strain hsp82, active compounds read low 0.991 | S. cerevisiae deletion strains, locus YPL256C, strain CLN2, active compounds read low 0.986 | S. cerevisiae deletion strains, locus YPR119W, strain clb2, active compounds read low 0.994 | S. cerevisiae deletion strains, locus YPR141C, strain kar3, active compounds read low 0.996 | S. cerevisiae deletion strains, locus YPR163C, strain tif3, active compounds read low 0.981 | S. cerevisiae deletion strains, locus YPR167C, strain met16, active compounds read low 1.01 | S. cerevisiae deletion strains, strain wtn01, active compounds read low 0.963 | S. cerevisiae strains, strain wild type, active compounds read low 1
